Measured values from PubChem BioAssay (NCATS).
Results filed as inconclusive are left out. Active and inactive are the calls of the source. Calls follow the shape of the dose curve; as a rule, active = well fitted cell-killing curve with a large enough effect; inconclusive = small, poorly fitted or top-dose-only effect, or effect the other way; inactive = flat fitted curve, though single readings scatter.

Key:
Assay in all cases: Primary qHTS to identify gynecologic anti-cancer compounds using libraries of approved drugs and bioactive compounds (AID 1345084); also: nearly all actives have a fitted effect of over 55% in size
C33A = settings: Gynecologic cancer cell panel viability, ATPlite luminescence, 48 h; series mostly up to 57.5 µM
Summary of the method: (§1)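 In this quantitative HTS, cell killing is estimated from loss of ATP-dependent luciferase light. Cells see five compound concentrations over a 48 h exposure.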

CAOV3 = settings: Gynecologic cancer cell panel viability, ATPlite luminescence, 48 h; series mostly up to 57.5 µM
Summary of the method: as §1

CASKI = settings: Gynecologic cancer cell panel viability, ATPlite luminescence, 48 h; series mostly up to 57.5 µM
Summary of the method: as §1

Es-2 = settings: Gynecologic cancer cell panel viability, ATPlite luminescence, 48 h; series mostly up to 57.5 µM
Summary of the method: as §1

HeLa = settings: Gynecologic cancer cell panel viability, ATPlite luminescence, 48 h; series mostly up to 57.5 µM
Summary of the method: as §1

Hek293T = settings: Gynecologic cancer cell panel viability, ATPlite luminescence, 48 h, control line for the selectivity index; series mostly up to 57.5 µM
Summary of the method: as §1

JEG-3 = settings: Gynecologic cancer cell panel viability, ATPlite luminescence, 48 h; series mostly up to 57.5 µM
Summary of the method: as §1
% is scaled to controls: 0 for no effect and ±100 for the full control effect.

CC(c1c[nH]c2ccccc12)C(O)C(=O)O (configuration not stated)
inactive: Potency (C33A) | Potency (CAOV3) | Potency (CASKI) | Potency (Es-2) | Potency (HeLa) | Potency (Hek293T) | Potency (JEG-3)

CCOC(=O)[C@H]1O[C@@H]1C(=O)N[C@@H](CC(C)C)C(=O)NCCC(C)C
inactive: Potency (C33A) | Potency (CAOV3) | Potency (CASKI) | Potency (Es-2) | Potency (HeLa) | Potency (Hek293T) | Potency (JEG-3)

CCOc1nc2cccc(C(=O)O)c2n1Cc1ccc(-c2ccccc2-c2noc(=O)[nH]2)cc1
inactive: Potency (C33A) | Potency (CAOV3) | Potency (CASKI) | Potency (Es-2) | Potency (HeLa) | Potency (Hek293T) | Potency (JEG-3)

CCC(=O)O[C@]1(C(=O)CCl)[C@@H](C)C[C@H]2[C@@H]3C[C@H](F)C4=CC(=O)C=C[C@]4(C)[C@@]3(F)[C@@H](O)C[C@@]21C
inactive: Potency (C33A) | Potency (CAOV3) | Potency (CASKI) | Potency (Es-2) | Potency (HeLa) | Potency (Hek293T) | Potency (JEG-3)

COCCN(C)Cc1ccc2nc3sc(C(=O)N(C)C4CCCCC4)cn3c2c1
inactive: Potency (C33A) | Potency (CAOV3) | Potency (CASKI) | Potency (Es-2) | Potency (HeLa) | Potency (Hek293T) | Potency (JEG-3)

CN1C(=O)c2ccccc2-n2c(nc3ccccc3c2=O)/C1=C/c1ccccc1
inactive: Potency (C33A) | Potency (CAOV3) | Potency (CASKI) | Potency (Es-2) | Potency (HeLa) | Potency (Hek293T) | Potency (JEG-3)

Cc1cccc(-c2[nH]c(CNc3ccccc3F)nc2-c2ccc3ncnn3c2)n1
inactive: Potency (C33A) | Potency (CAOV3) | Potency (CASKI) | Potency (Es-2) | Potency (HeLa) | Potency (Hek293T) | Potency (JEG-3)

C[C@@H]1CC[C@]2(C)C(C[C@@H](O)[C@H](O)[C@]23CO3)[C@@]1(C)CCc1ccoc1 (some centres not stated)
inactive: Potency (C33A) | Potency (CAOV3) | Potency (CASKI) | Potency (Es-2) | Potency (HeLa) | Potency (Hek293T) | Potency (JEG-3)

CC1(C)CC2C(C1)C1(C)CCC13OC3(CO)C2O (configuration not stated)
inactive: Potency (C33A) | Potency (CAOV3) | Potency (CASKI) | Potency (Es-2) | Potency (HeLa) | Potency (Hek293T) | Potency (JEG-3)

C[C@@H]1O[C@@H](O[C@H]2[C@H](O[C@H]3CO[C@@H](O[C@H]4CC[C@@]5(C)C(CC[C@]6(C)C5CC[C@]57OC[C@@]8(CC[C@](C)(CO)CC85)[C@H](O)C[C@]76C)C4(C)C)[C@H](O[C@@H]4O[C@H](CO)[C@@H](O)[C@H](O)[C@H]4O)[C@H]3O)O[C@H](CO)[C@@H](O)[C@@H]2O)[C@H](O)[C@H](O)[C@H]1O (some centres not stated)
inactive: activity change, negative = cytotoxicity (C33A) -5.68% [at 11.6 µM] | activity change, negative = cytotoxicity (CAOV3) -8.26% [at 11.6 µM] | activity change, negative = cytotoxicity (CASKI) -2.01% [at 11.6 µM] | activity change, negative = cytotoxicity (Es-2) -8.3% [at 11.6 µM] | activity change, negative = cytotoxicity (HeLa) 0% [at 11.6 µM] | activity change, negative = cytotoxicity (Hek293T) 0.0587% [at 11.6 µM] | activity change, negative = cytotoxicity (JEG-3) -0.317% [at 11.6 µM]

CCC(CC)n1ccc2c(C(=O)NCc3c(C)cc(C)[nH]c3=O)cc(C#N)cc21
inactive: Potency (C33A) | Potency (CAOV3) | Potency (CASKI) | Potency (Es-2) | Potency (HeLa) | Potency (Hek293T) | Potency (JEG-3)

CC1=CC(=O)C2C(C)(C)CCCC2(C)C12CCC1(COC(=O)C1)O2 (configuration not stated)
inactive: Potency (C33A) | Potency (CAOV3) | Potency (CASKI) | Potency (Es-2) | Potency (HeLa) | Potency (Hek293T) | Potency (JEG-3)

C=C1CC[C@H]2[C@@](C)(CCC[C@@]2(C)C(=O)O)[C@@H]1CCC(C)CCO (some centres not stated)
inactive: Potency (C33A) | Potency (CAOV3) | Potency (CASKI) | Potency (Es-2) | Potency (HeLa) | Potency (Hek293T) | Potency (JEG-3)

CC12CCC3c4ccc(O)cc4CCC3C1CCC2OC1OC(C(=O)O)C(O)C(O)C1O (configuration not stated)
inactive: Potency (C33A) | Potency (CAOV3) | Potency (CASKI) | Potency (Es-2) | Potency (HeLa) | Potency (Hek293T) | Potency (JEG-3)

CC[C@H]1OC(=O)[C@H](C)[C@@H](O[C@H]2C[C@@](C)(OC)[C@@H](O)[C@H](C)O2)[C@H](C)[C@@H](O[C@@H]2O[C@H](C)C[C@H](N(C)C)[C@H]2O)[C@@](C)(O)C[C@@H](C)[C@@H]2N[C@@H](COCCOC)OC([C@H]2C)[C@]1(C)O
inactive: Potency (C33A) | Potency (CAOV3) | Potency (CASKI) | Potency (Es-2) | Potency (HeLa) | Potency (Hek293T) | Potency (JEG-3)

CC1(C)CCCC2(C)C1C(O)C=C(CO)C2(O)C(=O)O (configuration not stated)
inactive: Potency (C33A) | Potency (CAOV3) | Potency (CASKI) | Potency (Es-2) | Potency (HeLa) | Potency (Hek293T) | Potency (JEG-3)

O=C(O[C@@H]1O[C@H](CO)[C@@H](O)[C@H](O)[C@H]1O)c1c(O)cc(O)cc1/C=C/c1ccccc1
inactive: Potency (C33A) | Potency (CAOV3) | Potency (CASKI) | Potency (Es-2) | Potency (HeLa) | Potency (Hek293T) | Potency (JEG-3)

COc1c2c(c(C)c3c1C(=O)OC3)O[C@@]1(C)C[C@@H](O)[C@]34O[C@](OC)(CC[C@]3(C)[C@H]1C2)OC4(C)C
inactive: Potency (C33A) | Potency (CAOV3) | Potency (CASKI) | Potency (Es-2) | Potency (HeLa) | Potency (Hek293T) | Potency (JEG-3)

CC(C)CC(=O)OC[C@H]1O[C@@](COC(=O)CC(C)C)(O[C@H]2O[C@H](CO)[C@@H](O)[C@H](O)[C@H]2OC(=O)CC(C)C)[C@@H](OC(=O)CC(C)C)[C@@H]1O
inactive: Potency (C33A) | Potency (CAOV3) | Potency (CASKI) | Potency (Es-2) | Potency (HeLa) | Potency (Hek293T) | Potency (JEG-3)

COc1c(C)c(OCC=C(C)C)cc2c1C(=O)NC2=O
inactive: Potency (C33A) | Potency (CAOV3) | Potency (CASKI) | Potency (Es-2) | Potency (HeLa) | Potency (Hek293T) | Potency (JEG-3)

C=CC1(C)C=C2C(O)CC3C(C)(C(=O)O)CCCC3(C)C2CC1 (configuration not stated)
inactive: Potency (C33A) | Potency (CAOV3) | Potency (CASKI) | Potency (Es-2) | Potency (HeLa) | Potency (Hek293T) | Potency (JEG-3)
